{"source": "PubChem BioAssay (NCI)", "note": "Compounds without any hit were thinned out: in the full panel of roughly 83,000, 20% have a hit.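 Method: cells in 96-well plates; compound added at one concentration; 48 h incubation; percent growth measured; values under 10 scored active.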 Active and inactive are the calls of the source."}
{"test_system": "HOP-92 NSCLC", "experiment": "NCI-60 one-dose screen, 48 h (100 = growth as untreated, 0 = no growth, -100 = all killed)", "settings": "10 µM unless noted", "protocol": "Growth inhibition of the HOP-92 human Non-Small Cell Lung tumor cell line is measured as a screen for anti-cancer activity. Cells are grown in 96 well plates and exposed to the test compound for 48 hours. Compounds are tested at a single concentration, which is 10^-5 M for most compounds. The reported endpoint is percent growth (GI% or GIPRCNT), where numbers from 0 - 100% represent growth inhibition, and numbers from -100% - 0 represent cell death. For example, a value of 40 represents 60% growth inhibition. A value of 0 means no net growth occurred over the course of the experiment. A value of -40 indicates 40% of cells at the beginning of the experiment died by the end of the experiment. A value of -100 means all cells are dead at the end of the experiment.\nNCI-60 Human Tumor Cell Lines Screen was performed using the standard one-dose NCI protocol, which is described in more detail at https://dtp.cancer.gov/discovery_development/nci-60/default.htm.\nCompounds with GIPRCNT values below 10 were considered active. Activity score was based on GIPRCNT using the following formula: […]\nScore is 0 for GIPRCNT values of 100 or above, 50 for GIPRCNT values of 0, and 100 for GIPRCNT values of -100."}
{"smiles": "C=C1C(=O)O[C@H]2[C@H](O)[C@@H](C)CCC/C(C)=C/CC[C@@]3(C)O[C@@H]3C[C@@H]12", "growth": "58% (inactive)"}
{"smiles": "COc1ccc(NC(=O)/N=c2\\oc3c(OC)cccc3cc2-c2cc3ccccc3[nH]2)cc1", "growth": "-9.99% (active)"}
{"smiles": "Oc1ccc(N=Cc2ccccc2)cc1", "growth": "51.9% (inactive)"}
{"smiles": "COc1cc(NC(=O)c2cc3ccccc3nc2Nc2ccc(F)cc2)cc(OC)c1OC", "growth": "28.5% (inactive)"}
{"smiles": "CC1CCN(C(=O)CSc2nc3sc4c(c3c(=O)[nH]2)CCCC4)CC1", "growth": "88.2% (inactive)"}
{"smiles": "O=c1[nH]c(CN2CCN(c3ccccc3F)CC2)nc2sc3c(c12)CCC3", "growth": "89% (inactive)"}
{"smiles": "COc1ccc(-c2cn[nH]c2-c2cc(OC)c3c(c2)OCO3)cc1", "growth": "33.4% (inactive)"}
{"smiles": "COc1ccc(C2=NN(c3ccc(S(N)(=O)=O)cc3)C(c3cn(-c4ccccc4)nc3-c3ccc(Cl)cc3)C2)cc1", "note": "(stereo not given)", "growth": "110% (inactive)"}
{"smiles": "CCCCCCCCCCC/C=C\\C[C@H](O)C/C=C1/C(=O)C=C[C@@H]1C/C=C\\CCCC(=O)OC", "growth": "-13.6% (active)"}
{"smiles": "Cc1ccc2nc(SCn3nnc4ccccc4c3=O)[nH]c2c1", "growth": "82.8% (inactive)"}
{"smiles": "COc1ccc(/C=C\\c2cc(OC)c(OC)c(OC)c2)c(NS(=O)(=O)c2ccc(C(C)(C)C)cc2)c1O", "growth": "10.8% (inactive)"}
{"smiles": "Nc1c(C(=O)Nc2ccccc2)sc2nc3c(cc12)CCCCC3", "growth": "-4.43% (active)"}
{"smiles": "CC(=O)Oc1cccc(OC(C)=O)c1OC(C)=O", "growth": "106% (inactive)"}
{"smiles": "CCC#CC[C@H]1C/C=C2/C(=O)C=C[C@@H]2C/C=C\\CCCC(=O)O1", "growth": "-5.7% (active)"}
{"smiles": "COc1cccc(C2CC(=O)Nc3c2c(C)nn3-c2nc3ccccc3[nH]2)c1OC", "note": "(stereo not given)", "growth": "85.4% (inactive)"}
{"smiles": "CCC(=O)Nc1ccccc1C#C/C=C\\C#Cc1ccccc1SC", "growth": "48.1% (inactive)"}
{"smiles": "COc1ccc(C(=O)c2cc(OC)c(OC)c(OC)c2)cc1/C=C/C(=O)c1ccc(OC)c(OC)c1", "growth": "39.4% (inactive)"}
{"smiles": "COc1ccc(OC)c(NC(=O)c2cc(S(=O)(=O)N3CCc4ccccc43)ccc2OC)c1", "growth": "74.5% (inactive)"}
{"smiles": "Cc1cc(C)c(NC(=O)c2sc3nc4c(cc3c2N)CN(Cc2ccccc2)CC4)c(C)c1", "growth": "37.7% (inactive)"}
{"smiles": "NC(=O)c1cccc(N2Cc3ccccc3OC3=C2C(=O)c2c(O)ccc(O)c2C3=O)c1", "growth": "-91.8% (active)"}
{"smiles": "CCN1C(=O)N(CC)C2C1NN=c1s/c(=C\\c3cccc(F)c3)c(=O)n12", "note": "(stereo not given)", "growth": "29.6% (inactive)"}
{"smiles": "FC(F)(F)c1cccc(-n2nnc3cnc(Nc4ccc(N5CCCCC5)cc4)nc32)c1", "growth": "110% (inactive)"}
{"smiles": "O=C(CN1CCN(c2cc3c(cc2F)c(=O)c(C(=O)O)cn3C2CC2)CC1)Nc1ccc(C(=O)/C=C/c2ccccc2)cc1", "growth": "14.9% (inactive)"}
{"smiles": "Cc1cc2c(C(C)C)c(O)c(O)c(C=NCCCCC(=O)O)c2c(O)c1-c1c(C)cc2c(C(C)C)c(O)c(O)c(C=NCCCCC(=O)O)c2c1O", "growth": "22.6% (inactive)"}
{"smiles": "CC[C@H](C)[C@H]1NC(=O)[C@@H](N[C@](C)(O)[C@@H](N)CC(C)C)[C@@H](C)OC(=O)[C@H](Cc2ccc(OC)cc2)N(C)C(=O)[C@@H]2CCCN2C(=O)[C@H](CC(C)C)NC(=O)[C@@H](C)C(=O)[C@H](C(C)C)OC(=O)C[C@@H]1O", "growth": "-14.1% (active)"}
{"smiles": "COc1ccc(/C=N/NC(=O)Cn2c(Cc3cccc4ccccc34)nc3ccccc32)cc1", "growth": "101% (inactive)"}
{"smiles": "c1ccn2nnnc2c1", "growth": "103% (inactive)"}
{"smiles": "Cc1nc(Nc2cccnc2)sc1C(=O)/C=C/c1ccc(F)cc1", "growth": "88.6% (inactive)"}
{"smiles": "COc1ccccc1CNCCCN1C(=O)c2ccc3c4c(ccc(c24)C1=O)C(=O)N(CCCNCCCCNCCCCN)C3=O", "growth": "-6.2% (active)"}
{"smiles": "CC1Cc2c(N(C)C)ncnc2N(C)c2ccc(O)cc21", "note": "(stereo not given)", "growth": "81.2% (inactive)"}
{"smiles": "COC(=O)CCCCN=Cc1c(O)c(O)c(C(C)C)c2cc(C)c(-c3c(C)cc4c(C(C)C)c(O)c(O)c(C=NCCCCC(=O)OC)c4c3O)c(O)c12", "growth": "-10.1% (active)"}
{"smiles": "O=C(CCl)NCCNc1nccc(Nc2ccc(S(=O)(=O)Nc3ccccn3)cc2)n1", "growth": "31.2% (inactive)"}
{"smiles": "COc1c(NC[C@H]2OC(O)[C@H](O)[C@@H](O)[C@@H]2O)c(=O)c1=O", "note": "(stereo not given in full)", "growth": "95.6% (inactive)"}
{"smiles": "O=S(=O)(c1ccccc1)n1ccc(-c2ccc3c(c2)CCO3)n1", "growth": "41.8% (inactive)"}
{"smiles": "COc1ccc(-n2cnc3c(sc4ncc(Cl)cc43)c2=O)cc1", "growth": "42.9% (inactive)"}
{"smiles": "COc1cc(Cn2c(-c3nonc3N)nc3ccccc32)ccc1C", "growth": "39.8% (inactive)"}
{"smiles": "COc1cc(C(=O)OCCCCCCCCCCC[P+](c2ccccc2)(c2ccccc2)c2ccccc2)ccc1O", "growth": "-49.5% (active)"}
{"smiles": "COc1ccc(N=C2NN=C(c3ccc(F)cc3)CS2)cc1OC", "growth": "72.8% (inactive)"}
{"smiles": "CC(=O)N1Cc2ccccc2C(C)Cc2cc(Cl)ccc21", "note": "(stereo not given)", "growth": "99.3% (inactive)"}
{"smiles": "O=S(=O)(NCCCNc1cc(-c2cn(-c3ccccc3)nc2-c2cccc(O)c2)ccn1)c1ccc(Cl)cc1", "growth": "-6.58% (active)"}
